# Reference: paper PMC7826789 (International Journal of Molecular Sciences, 2021)
# How the values were obtained:
# Settings in all cases: Compound Concentration (nM):1000
# AAK1 = test system: AAK1
# [1] = test system: ABL1(E255K)-phosphorylated
# [2] = test system: ABL1(F317I)-nonphosphorylated
# [3] = test system: ABL1(F317I)-phosphorylated
# [4] = test system: ABL1(F317L)-nonphosphorylated
# [5] = test system: ABL1(F317L)-phosphorylated
# [6] = test system: ABL1(H396P)-nonphosphorylated
# [7] = test system: ABL1(H396P)-phosphorylated
# [8] = test system: ABL1(M351T)-phosphorylated
# [9] = test system: ABL1(Q252H)-nonphosphorylated
# [10] = test system: ABL1(Q252H)-phosphorylated
# [11] = test system: ABL1(T315I)-nonphosphorylated
# [12] = test system: ABL1(T315I)-phosphorylated
# [13] = test system: ABL1(Y253F)-phosphorylated
# ABL1-nonphosphorylated = test system: ABL1-nonphosphorylated
# ABL1-phosphorylated = test system: ABL1-phosphorylated
# ABL2 = test system: ABL2
# ACVR1B = test system: ACVR1B
# ACVR1 = test system: ACVR1
# ACVR2A = test system: ACVR2A
# 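Further: KINOMEscan scanMAX binding as percent activity remaining versus control; lower means stronger binding.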
Compound,Percent Control (AAK1) [%],Percent Control [1] [%],Percent Control [2] [%],Percent Control [3] [%],Percent Control [4] [%],Percent Control [5] [%],Percent Control [6] [%],Percent Control [7] [%],Percent Control [8] [%],Percent Control [9] [%],Percent Control [10] [%],Percent Control [11] [%],Percent Control [12] [%],Percent Control [13] [%],Percent Control (ABL1-nonphosphorylated) [%],Percent Control (ABL1-phosphorylated) [%],Percent Control (ABL2) [%],Percent Control (ACVR1B) [%],Percent Control (ACVR1) [%],Percent Control (ACVR2A) [%]
COc1ccc2cc(-c3c(-c4ccncc4)nc(-c4ccc(S(C)(=O)=O)cc4C)n3C)ccc2c1 [SB-633825],83,80,100,65,83,74,58,78,81,63,83,53,54,86,66,75,62,19,60,100
COc1ccc2c(-c3ccnc(Nc4cccc(OC(F)(F)F)c4)n3)cnn2n1 [GW810372X],69,100,100,100,100,100,87,100,97,98,100,100,98,100,100,100,100,100,93,100
Cl.c1ccc(Cc2nc3ccc(Nc4ncnc5ccccc45)cc3[nH]2)cc1 [GR269666A],100,100,100,88,100,92,86,100,100,98,100,100,100,100,96,100,100,100,100,100
NS(=O)(=O)c1ccc(N/N=C2\C(=O)Nc3ccc(-c4cnco4)cc32)cc1 [GW276655],14,63,69,59,75,74,58,83,92,85,70,67,70,69,84,74,98,100,66,90
C[C@@H](Oc1cc(-n2cnc3ccc(OC4CCN(C)CC4)cc32)sc1C(N)=O)c1ccccc1Cl [GSK579289A],62,44,52,87,100,78,43,56,80,46,67,61,75,60,60,48,83,81,85,57
O=C(Nc1n[nH]c2nc(-c3ccc(O)cc3)c(Br)cc12)C1CC1 [SB-725317],79,26,100,80,100,100,1.9,28,33,7,37,16,12,48,22,31,100,100,72,75
COc1cc(/C=N/Nc2ncnc3[nH]ncc23)ccc1O [GW578748X],34,0.8,100,37,56,23,0,1.3,0,0,1.6,79,24,1.1,3.1,1.2,68,100,83,50
CCc1ccc(Oc2nccc(-c3c(-c4ccc(F)cc4)ncn3C3CCNCC3)n2)cc1 [SB-242719],100,63,87,80,100,98,77,67,98,68,79,93,100,71,74,62,100,83,78,100
NS(=O)(=O)c1ccc(Nc2ncc(-c3ccccc3)o2)cc1 [GW572399X],94,81,99,87,86,100,35,87,83,78,100,100,89,100,81,87,88,100,100,100
COc1ccc(COc2ccc(Cc3cnc(N)nc3N)cc2OC)cc1 [GW632580X],94,75,99,95,100,93,88,86,85,88,92,100,87,84,90,76,91,100,74,95
Cl.O=C(Nc1ccc(Oc2ccc3[nH]c(NC(=O)c4ccco4)nc3c2)cc1)Nc1cc(C(F)(F)F)ccc1F [GW683134A],100,39,20,53,6.8,54,0.7,20,22,5.5,58,6.2,9.2,17,7.9,21,3.2,82,100,100
CN(C)CCNC(=O)Nc1ccc(N(C)c2ccnc(Nc3ccc(CS(C)(=O)=O)cc3)n2)cc1.Cl [GW830900A],20,82,93,84,91,84,38,82,73,47,58,78,86,65,59,71,75,100,79,79
CCn1c(-c2nonc2N)nc2c(C#CC(C)(C)O)nc(OCCNC)cc21.Cl [GSK949675],100,98,100,100,100,100,85,93,100,100,96,87,100,91,97,78,100,100,100,100
CCS(=O)(=O)c1ccc(OC)c(Nc2ncc(-c3cccc(F)c3)o2)c1 [GW621970X],100,6.7,98,51,47,5.4,1.1,9.3,6.6,4.5,4.9,100,91,7.1,20,9.9,33,100,18,100
COc1ccccc1-c1cc(/C=C2\C(=O)Nc3ncc(Br)cc32)cc(Br)c1O [GW442130X],87,83,100,100,100,100,48,85,100,94,86,87,100,88,84,77,100,95,100,100
COc1cc2ncn(-c3cc(O[C@H](C)c4ccccc4Cl)c(C(N)=O)s3)c2cc1OC [GSK237701A],29,81,100,86,92,71,20,78,56,46,76,51,39,83,59,81,73,100,100,100
CN1CCN(C(=O)c2ccc(NC(=O)Nc3ccc(N(C)c4ccnc(Nc5ccc(CS(C)(=O)=O)cc5)n4)cc3)cc2)CC1.Cl [GW830263A],19,38,96,69,51,34,1.4,32,20,6.1,30,0,21,20,9,30,44,77,28,78
Cl.O=S1CCN(Cc2ccc(-c3ccc4ncnc(Nc5ccc(OCc6ccccc6)c(F)c5)c4c3)o2)CC1 [GW576924A],100,100,100,96,100,70,99,100,100,100,100,100,100,100,100,89,100,100,100,100
COc1cc(C)c(N(C)C(=O)CN(C)C)cc1Nc1nc(Nc2cccc(F)c2C(N)=O)c2cc[nH]c2n1 [GSK2219385],94,95,55,97,100,56,51,99,100,62,95,65,100,100,69,87,100,100,96,100
COc1cccc(-c2c[nH]c3c(N/N=C/c4ccncc4)ncnc23)c1 [GW814408X],69,0.7,100,66,61,19,0,0.2,0.3,0,1.1,50,48,0.5,1.2,0.3,11,42,17,75
